Assay outcomes deposited in PubChem BioAssay by University of Kansas High Throughput Screening Laboratory.
The list is not random: actives were taken first. Their share in the collection is about 3.6%.
Pf apPOL inh: Pf-apPOL DNA polymerase inhibition; Recombinant Pf-apPOL, molecular beacon fluorescence, 1.5 h; inhibition, % at 10 µM; actives 0.25% (n = 210,000)
mHTT CaM bind: mHTT-calmodulin interaction abrogation; actives 3.6% (n = 190,000); inhibition, % at 15 µM; P42858; AlphaScreen His-mHTT/GST-CaM binding, luminescence;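 note: 0% = both proteins with DMSO and 100% = one protein alone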
* hit, by the source's call; i = inactive; x = not tested or not shown; + = active, no number. Cut-off read from the data, not from the text of the source: active = inhibition above about 50%; inactive = the rest.

SMILES	Pf apPOL inh	mHTT CaM bind
Nc1c(Cl)cc(Cl)cc1[N+](=O)[O-]	-3.8	2.4
Cc1ccc(CC(=O)N2CCC(c3nc4ccncc4n3C)C2)cc1 (stereo not drawn)	-7.7	-0.8
COc1ccccc1C1Oc2ccccc2C2=C1C(c1ccc(C)cc1)n1ncnc1N2 (stereo not drawn)	-0.7	15.0
COc1cc(/C=C2/C(=O)N(c3cccc(Cl)c3)N=C2C)cc(Br)c1O	-2.3	78.0*
Cc1oc2ccn(Cc3ccc(F)cc3)c(=O)c2c1C(=O)N1CCN(C(C)C)CC1	-4.5	-4.9
O=C1NC(c2ccccc2)=C([N+](=O)[O-])C(c2cccc(F)c2)N1 (stereo not drawn)	-0.7	-4.6
CC1CCN(C(=O)C2CCN(c3cncnc3N(C)C)CC2)CC1	-3.8	-2.0
Cc1nc2c(C(=O)NCc3ccco3)cnn2c(C)c1Cc1cccc(Br)c1	-6.6	51.0*
O=C1CCCc2nn(-c3ccccc3)c(-c3cccnc3)c21	-2.5	-4.0
C=CCn1c(-c2ccccc2)csc1=Nc1c(C)n(C)n(-c2ccccc2)c1=O	-4.3	4.0
CCN(CC)c1ccc(C=Nc2ccc(C)cc2)cc1	-4.3	-4.0
CSc1nc(C)cc(OCCNC(=O)Nc2ccccc2)n1	-8.5	-2.4
O=C1NC(=Nc2ccccc2Cl)S/C1=C/c1ccc([N+](=O)[O-])cc1	18.7	43.0
COc1ccc(CCNC(=O)c2nnn(-c3cccc(C(F)(F)F)c3)c2N)cc1OC	-0.9	14.0
N#CC1=C(N)N(c2ccc(Cl)cc2)C2=C(C(=O)CCC2)C1c1cc(Br)cs1 (stereo not drawn)	-9.7	55.0*
COCCCNC(=O)c1ccc(Cl)c(NC(=O)Nc2ccc(Cl)c(Cl)c2)c1	-12.5	52.0*
Cc1cc2n(c1)CCn1c(C)ccc1-2	41.9	92.9*
COc1ccc(-c2cnc(NC(=O)[C@H]3CCCCN3S(=O)(=O)c3ccc(C)cc3)s2)cc1	4.3	x
Cc1nc(-c2cccc(NC(=O)c3cccc([N+](=O)[O-])c3)c2)cs1	-3.7	6.8
O=C1Nc2ccccc2/C1=N\N1CCN(C2c3ccccc3-c3ccccc32)CC1	x	+
N#Cc1c(C#N)c(N)n(N)c1N	x	100.3*
COc1cccc2c1C(=O)c1c(O)c3c(c(O)c1C2=O)CC(O)(C(=O)CO)CC3OC1CC(N)C(O)C(C)O1 (stereo not drawn)	i	x
COc1ccc(C(=O)N2CC(=O)Nc3ccc(Cl)cc3C2c2ccc(F)cc2)cc1OC (stereo not drawn)	-9.6	71.0*
CCCn1cc2c3c(cccc31)CN(C(=O)NCc1ccc(OC)cc1)CC2	-2.5	18.4
CCn1cc(CN2CCC(C(=O)NCc3cccc(Cl)c3)CC2)c2cc(OC)ccc21	1.2	90.0*
SMILES	Pf apPOL inh	mHTT CaM bind
CCC[n+]1c(N)sc2c(C)cc(C)cc21	1.2	-14.6
COc1ccc(-c2nc3n(n2)C(c2ccc(Cl)cc2)C2=C(CCCC2=O)N3)cc1OC (stereo not drawn)	-0.2	8.7
COc1cccc(C2CC(c3ccc(Cl)cc3Cl)Nc3nc(N)nn32)c1 (stereo not drawn)	2.4	51.7*
Clc1cccc(CN2CCc3nc(N4CCN(c5ncccn5)CC4)ncc3C2)c1	-6.5	100.3*
CCn1c(SC)nnc1-c1nn(C)c2c1CN(C(C)=O)CC2	-3.8	-10.9
O=c1[nH]c2ccccc2nc1C=Cc1cccs1	5.2	x
O=[N+]([O-])c1ccc(/C=C/CNc2cccc(F)c2)o1	4.0	58.7*
CSc1cccc(NC(=O)CN(c2ccccc2F)S(=O)(=O)c2ccc(C)cc2)c1	-3.4	-2.3
COc1cc(OC)c2ccc(=O)oc2c1C(CCN1CCOCC1)c1ccc2c(c1)OCO2 (stereo not drawn)	-9.0	41.1
CC(=O)c1ccc(N=Cc2ccc(OCc3ccc(F)cc3)cc2)cc1	7.9	-15.0
COc1ccccc1C(=O)N1CCCC(COc2ccc(C(=O)N3CCCC3)cc2)C1 (stereo not drawn)	5.9	5.0
CC(C)NC(=O)N1CCOc2ccccc21	-4.8	0.8
CCN(c1ccc(C)c(C)c1)S(=O)(=O)c1ccc2c(c1)CC(C)N2C(C)=O (stereo not drawn)	-1.1	70.0*
CCOC(=O)C(CC)Sc1nc2c(c(=O)n1C)SC(C)C2 (stereo not drawn)	-6.6	-3.2
CC1CCc2c(C(=O)NCCCN(C)Cc3ccccc3)csc2C1 (stereo not drawn)	-1.6	0.3
O=C1OC(c2cccc([N+](=O)[O-])c2)=N/C1=C\c1cc(Br)cs1	-0.1	92.0*
COCc1ccc(-c2c(-c3ccc(OC)cc3)sc3ccccc23)cc1	-6.6	-74.4
